# Many of the other results were omitted from the sample, so the strongest signals are more common in it than they were.
# B1: Clec12b (Mus musculus), Q149M0 (protein)
# chain: MSDEVTYATLMLQDSARVRGNQDGNNLRKEGHPAQSSLWRGAALSLMTLCLVLVTGLVTLATMFLQVSNDINSDSEKLSQLQKSIHPQQDNLSESLNSSRKSLTEESLQSQISALLERQEQMATKLCKEFLIHASDHKCNPCPKTWQWYGNSCYYFSINEEKSWSDSRKDCIDKNATLVKIDSTEERDLLQSQLSLTFSFFWLGLSWNSSGRNWLWEDGSFPPPTLFSDKELASFNGSRDCAYFERGNIYASRCSAEIPWICEKTASLVKTEDLD
# Legend:
# Experiment in all cases: glycan array binding signal (z-score within array); higher = stronger binding
# Settings in all cases: glycan notation: IUPAC condensed, linker removed
# [1] = biological target: Fuc(a1-2)Gal(b1-3)GalNAc
# Summary of the method: (§1)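 Columns mapping to the same glycan were averaged after glycan names were converted to IUPAC-condensed notation. The data come from 3228 arrays in the Consortium for Functional Glycomics database, limited to those with an available protein sequence. Binding is reported as a within-array Z-score averaged across arrays of one protein sequence and across linkers.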
# [2] = biological target: Fuc(a1-2)Gal(b1-3)GalNAc(a1-3)[Fuc(a1-2)]Gal(b1-4)GlcNAc
# Summary of the method: as §1
# [3] = biological target: Fuc(a1-2)Gal(b1-3)GalNAc(b1-3)Gal(a1-4)Gal(b1-4)Glc
# Summary of the method: as §1
# [4] = biological target: Fuc(a1-2)Gal(b1-3)GlcNAc(b1-2)Man(a1-3)[Fuc(a1-2)Gal(b1-3)GlcNAc(b1-2)Man(a1-6)]Man(b1-4)GlcNAc(b1-4)GlcNAc
# Summary of the method: as §1
# [5] = biological target: Fuc(a1-2)Gal(b1-3)GlcNAc(b1-3)Gal(b1-4)Glc
# Summary of the method: as §1
# [6] = biological target: Fuc(a1-2)Gal(b1-3)GlcNAc(b1-3)GalNAc
# Summary of the method: as §1
# [7] = biological target: Fuc(a1-2)Gal(b1-3)[Fuc(a1-4)]GlcNAc(b1-2)Man(a1-3)[Fuc(a1-2)Gal(b1-3)[Fuc(a1-4)]GlcNAc(b1-2)Man(a1-3)]Man(b1-4)GlcNAc(b1-4)GlcNAc
# Summary of the method: as §1
# [8] = biological target: Fuc(a1-2)Gal(b1-4)[Fuc(a1-3)]GlcNAc(b1-2)[Fuc(a1-2)Gal(b1-4)[Fuc(a1-3)]GlcNAc(b1-4)]Man(a1-3)[Fuc(a1-2)Gal(b1-4)[Fuc(a1-3)]GlcNAc(b1-2)Man(a1-6)]Man(b1-4)GlcNAc(b1-4)GlcNAc
# Summary of the method: as §1
# [9] = biological target: Fuc(a1-2)Gal6S(b1-4)Glc
# Summary of the method: as §1
# [10] = biological target: Fuc(a1-2)Gal6S(b1-4)Glc6S
# Summary of the method: as §1
# [11] = biological target: Fuc(a1-2)[Gal(a1-3)]Gal(b1-3)GalNAc(b1-3)Gal(a1-4)Gal(b1-4)Glc
# Summary of the method: as §1
# [12] = biological target: Fuc(a1-2)[Gal(a1-3)]Gal(b1-4)GlcNAc(b1-2)Man(a1-3)[Fuc(a1-2)[Gal(a1-3)]Gal(b1-4)GlcNAc(b1-2)Man(a1-6)]Man(b1-4)GlcNAc(b1-4)GlcNAc
# Summary of the method: as §1
# [13] = biological target: Fuc(a1-2)[GalNAc(a1-3)]Gal(b1-3)GlcNAc(b1-6)GalNAc
# Summary of the method: as §1
# [14] = biological target: Fuc(a1-2)[GalNAc(a1-3)]Gal(b1-4)GlcNAc(b1-3)Gal(b1-4)GlcNAc
# Summary of the method: as §1
# [15] = biological target: Fuc(a1-2)[GalNAc(a1-3)]Gal(b1-4)GlcNAc(b1-3)Gal(b1-4)GlcNAc(b1-3)Gal(b1-4)GlcNAc
# Summary of the method: as §1
# [16] = biological target: Fuc(a1-2)[GalNAc(a1-3)]Gal(b1-4)GlcNAc(b1-6)GalNAc
# Summary of the method: as §1
# [17] = biological target: Fuc(a1-2)[GalNAc(a1-3)]Gal(b1-4)[Fuc(a1-3)]GlcNAc
# Summary of the method: as §1
# [18] = biological target: Fuc(a1-3)GlcNAc
# Summary of the method: as §1
# [19] = biological target: Gal(a1-3)Gal(b1-3)GlcNAc
# Summary of the method: as §1
# [20] = biological target: Gal(a1-3)Gal(b1-3)GlcNAc(b1-6)GalNAc
# Summary of the method: as §1
# [21] = biological target: Gal(a1-3)Gal(b1-4)GlcNAc
# Summary of the method: as §1
# [22] = biological target: Gal(b1-2)Gal
# Summary of the method: as §1
# [23] = biological target: Gal(b1-3)GalNAc(a1-3)[Fuc(a1-2)]Gal(b1-4)GlcNAc
# Summary of the method: as §1
# [24] = biological target: Gal(b1-3)GlcNAc(b1-3)Gal(b1-4)GlcNAc
# Summary of the method: as §1
# [25] = biological target: Gal(b1-3)GlcNAc(b1-6)GalNAc
# Summary of the method: as §1
# [26] = biological target: Gal(b1-3)GlcNAc6S
# Summary of the method: as §1
# [27] = biological target: Gal(b1-3)[Fuc(a1-4)]GlcNAc(b1-2)Man
# Summary of the method: as §1
# [28] = biological target: Gal(b1-3)[Fuc(a1-4)]GlcNAc(b1-2)Man(a1-3)[Gal(b1-3)[Fuc(a1-4)]GlcNAc(b1-2)Man(a1-6)]Man(b1-4)GlcNAc(b1-4)[Fuc(a1-6)]GlcNAc
# Summary of the method: as §1
# [29] = biological target: Gal(b1-3)[GlcNAc(b1-6)]GalNAc
# Summary of the method: as §1
# [30] = biological target: Gal(b1-4)GlcNAc(b1-2)[Gal(b1-4)GlcNAc(b1-6)]Man(a1-6)[Gal(b1-4)GlcNAc(b1-2)Man(a1-3)]Man(b1-4)GlcNAc(b1-4)[Fuc(a1-6)]GlcNAc
# Summary of the method: as §1
# [31] = biological target: Gal(b1-4)GlcNAc(b1-3)Gal(b1-4)GlcNAc(b1-3)Gal(b1-4)GlcNAc(b1-3)Gal(b1-4)GlcNAc(b1-3)Gal(b1-4)GlcNAc(b1-2)Man(a1-3)[Gal(b1-4)GlcNAc(b1-3)Gal(b1-4)GlcNAc(b1-3)Gal(b1-4)GlcNAc(b1-3)Gal(b1-4)GlcNAc(b1-3)Gal(b1-4)GlcNAc(b1-2)Man(a1-6)]Man(b1-4)GlcNAc(b1-4)GlcNAc
# Summary of the method: as §1
binder,measurement,setting,value
B1,glycan array binding signal (z-score),[1],-0.451
same,glycan array binding signal (z-score),[2],0.211
same,glycan array binding signal (z-score),[3],-0.395
same,glycan array binding signal (z-score),[4],2.66
same,glycan array binding signal (z-score),[5],3.25
same,glycan array binding signal (z-score),[6],-0.484
same,glycan array binding signal (z-score),[7],2.58
same,glycan array binding signal (z-score),[8],2.82
same,glycan array binding signal (z-score),[9],0.808
same,glycan array binding signal (z-score),[10],-0.568
same,glycan array binding signal (z-score),[11],-0.052
same,glycan array binding signal (z-score),[12],0.853
same,glycan array binding signal (z-score),[13],4.57
same,glycan array binding signal (z-score),[14],-0.749
same,glycan array binding signal (z-score),[15],-0.115
same,glycan array binding signal (z-score),[16],0.308
same,glycan array binding signal (z-score),[17],-0.288
same,glycan array binding signal (z-score),[18],-0.323
same,glycan array binding signal (z-score),[19],5.35
same,glycan array binding signal (z-score),[20],-0.324
same,glycan array binding signal (z-score),[21],0.53
same,glycan array binding signal (z-score),[22],2.74
same,glycan array binding signal (z-score),[23],-0.587
same,glycan array binding signal (z-score),[24],-0.41
same,glycan array binding signal (z-score),[25],-0.588
same,glycan array binding signal (z-score),[26],0.486
same,glycan array binding signal (z-score),[27],0.927
same,glycan array binding signal (z-score),[28],3.71
same,glycan array binding signal (z-score),[29],-0.137
same,glycan array binding signal (z-score),[30],0.226
same,glycan array binding signal (z-score),[31],0.028

# Source: the supplement of paper PMC8728848
